aSyn UTR inh: MLPCN primary screen, SNCA 5' untranslated region | alpha-synuclein 5'UTR reporter, inhibitor activity | inhibition, % (tested at 7.5 µM) | actives 0.82% (n = 300,000) | AID 1813, 2009; in the data active means inhibition above about 60%; inconclusive means no clear call, values can overlap the other calls;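 further: H4 neuroglioblastoma cells stably carrying SNCA 5'UTR luciferase fusion; 0% = DMSO wells and 100% = positive control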
CSC inhib: cancer stem cell viability inhibitors, primary screen, luminescence; actives 1.1% (n = 300,000); cancer stem cell-like cells viability; inhibition, % at 7.5 µM; in the data active means inhibition above about 75%; inconclusive means no clear call, values can overlap the other calls; tested in HMLE shEcad cells
Gli-Sufu block: Gli-Sufu pathway antagonists, primary screen, luciferase luminescence, Sufu-KO-LIGHT cells, uHTS; actives 0.74% (n = 340,000); Sufu-KO-LIGHT fibroblasts, Gli luciferase reporter luminescence; inhibition, % at 5 µM;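 active means inhibition above about 55%, limit read from the data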;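 further: 0% = DMSO-treated cells and 100% = wells with medium but no cells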
697 NFkB inh: inhibitors of PMA/ionomycin-induced NF-kB reporter, 697 cells, primary screen, B-cell NF-kB inhibitor project, cell-based, luminescence, uHTS; inhibition, % at 4 µM; AID 435022, 2010; 697 B-cell NF-kB luciferase reporter, 16 h; actives 0.33% (n = 330,000); in the data active means inhibition above about 35%
Jurkat NFkB inh: inhibitors of induced NF-kB luciferase reporter, primary screen, TCR NF-kB activation inhibitor project, cell-based, luminescence, uHTS; Jurkat, PMA/ionomycin-induced NF-kB luciferase reporter; inhibition, % at 4 µM; actives 0.53% (n = 330,000); in the data active means inhibition above about 50%
Mdm2-MdmX inh: inhibitors of human Mdm2-MdmX association, primary screen, cell-based, luminescence, split luciferase, SaOS-2, uHTS; actives 3% (n = 330,000); AID 485346, 2010; inhibition, % at 8 µM; SaOS-2 split-luciferase Mdm2/MdmX complementation; Protein Mdm4 (Homo sapiens) + E3 ubiquitin-protein ligase Mdm2 (Homo sapiens), …;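 active means inhibition of at least 50% at 8 µM in the primary screen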
Mdm2 MdmX conf: Mdm2-MdmX complex disruptors, retested hits, confirmation, luminescence, single concentration. actives 55% (n = 10,000). Mdm2-MdmX binding, luminescent assay. inhibition, % at 8 µM. shares compounds with Mdm2-MdmX inh; in the data active means inhibition above about 40%
FLuc counter: full-length luciferase signal inhibition, confirmation, counter-screen for Mdm2/MdmX interaction inhibitor project, cell-based, single concentration, SaOS-2. shares compounds with Mdm2-MdmX inh. SaOS-2 full-length luciferase counterscreen, luminescence. inhibition, % at 8 µM. actives 77% (n = 6,200). AID 504607, 2011;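 active means mean inhibition at 8 µM reaching about 37%, which flags the compound as non-specific, limit read from the data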;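 further: p53-null SaOS-2 cells with luciferase driven by a doxycycline-inducible promoter; compound on cells about two nights before reading with doxycycline added after day one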
* hit, by the source's call; ? = inconclusive; nt = not tested or not shown. Only some compounds are listed: those with a hit (about 4.5% of all), similar ones and a draw of the others.

SMILES	aSyn UTR inh	CSC inhib	Gli-Sufu block	697 NFkB inh	Jurkat NFkB inh	Mdm2-MdmX inh	Mdm2 MdmX conf	others
CCn1c(Oc2ccccc2F)nc2c1c(=O)n(C)c(=O)n2C	8.8	-7.9	-22.0	-7.9	13.6	68.1*	65.9*	FLuc counter=23.1
CCCCC(=NCCc1c(C)[nH]c2ccccc12)C1=C(O)CC(c2ccccc2)CC1=O (stereo not drawn)	51.3	66.8	23.7	-14.7	44.7	57.4*	44.5*	FLuc counter=59.2*
O=C(c1ccc(N2CCOCC2)c([N+](=O)[O-])c1)N1CCCC(C(F)(F)F)C1 (stereo not drawn)	9.9	-6.0	-2.2	16.6	0.9	-6.2	nt
Cc1c(N=C2N=C(NC(=O)NC(C)(C)C)c3ccccc32)c(=O)n(-c2ccccc2)n1C	-0.9	-17.6	17.4	3.3	-2.0	9.3	nt
CCOCCCN(Cc1ccco1)C(=O)c1cc2c(=O)[nH]c3ccc(C)cc3c2s1	-13.6	nt	-15.1	9.4	20.8	56.4*	33.9
CN(C)S(=O)(=O)n1cc(/C=C(\NC(=O)c2ccccc2Cl)C(=O)N2CCOCC2)c2ccccc21	-0.2	-0.6	15.9	0.2	-3.9	62.4*	-4.7
Cn1nnnc1Sc1ncnc2scc(-c3cccs3)c12	nt	56.6	25.4	-69.0	-0.7	97.5*	89.5*	FLuc counter=55.8*
CC(=O)c1cc(CN2CCN(Cc3ccccc3)C(CCO)C2)cs1 (stereo not drawn)	9.0	20.2	16.2	-10.7	6.2	18.2	nt
CCN(c1ccc(NC(=O)COC(=O)CCC(=O)c2ccc(F)cc2)cc1)C(C)C	-11.2	0.3	-6.5	12.0	5.5	-8.5	nt
CCCn1c(=N)c(C(=O)NCc2ccc3c(c2)OCO3)cc2c(=O)n3cccc(C)c3nc21	-51.3	8.7	14.5	9.2	-12.6	70.5*	18.9
CCOC(=O)C(C)Sc1nnc(Cc2cc(=O)[nH]c(=O)[nH]2)n1-c1ccc(Cl)cc1 (stereo not drawn)	1.9	-20.4	1.0	0.5	-3.4	16.5	nt
COCCNC(=O)/C(C#N)=C/C=C/c1ccccc1[N+](=O)[O-]	-41.3	20.8	-2.0	-63.9	27.8	52.9*	54.2*	FLuc counter=22.7
CN(CC1CCCO1)S(=O)(=O)c1ccc(C(=O)Nc2nc(-c3ccccn3)cs2)cc1 (stereo not drawn)	nt	69.6	33.5	-31.5	25.4	88.8*	80.3*	FLuc counter=27.4
CC[n+]1ccc(/C=C/c2c[nH]c3ccccc23)cc1	3.6	12.2	46.2	-12.6	41.7	55.7*	19.6
Cc1cc(-c2nnc(SCC(=O)Nc3ccc(F)cc3F)n2N)n[nH]1	-13.4	-14.0	-20.6	13.8	-11.6	24.3	nt
CCN(CC)CCNC(=O)c1cc2c(=O)n(CC)c3ccccc3c2s1	-124.6	-12.0	42.8	-5.2	-65.6	46.5	nt
COc1ccc(S(=O)(=O)Nc2ccc3c(c2)OCO3)cc1OC	-18.3	-11.6	-2.7	-8.3	-15.0	15.8	nt
CCCCCCCCCCOC(=O)Cn1c(COc2ccccc2C)[n+](C)c2ccccc21	25.0	106.3*	85.2*	30.1	44.5	88.5*	69.2*	FLuc counter=16.9
Cn1cccc1-c1cc(C(=O)N/N=C/c2cc(Br)ccc2O)[nH]n1	70.5*	nt	43.8	0.2	46.0	74.3*	78.0*	FLuc counter=25.9
NC(=O)C1CCN(c2ccc3c(c2)S(=O)(=O)c2ccccc2C3=O)CC1	-63.5	2.1	3.1	-4.0	-39.7	11.0	nt
O=C(O)Cc1cc(I)c(Oc2ccc(O)c(I)c2)c(I)c1	5.1	47.1	nt	-21.6	-9.5	52.9*	6.9
CN(C(=O)c1ccccc1[N+](=O)[O-])c1ccccc1C(=O)NCc1ccccc1	-10.7	-10.1	1.4	11.2	14.7	-3.8	nt
Oc1nc(Nc2ccc(Cl)cc2Cl)sc1/C=C1\C=Nc2ccccc21	-41.8	-0.5	-15.4	-2.6	-0.1	86.0*	34.1
COc1ccc(-c2cc3c(=O)n(CC(=O)NCCCN4CCC(N5CCCCC5)CC4)nc(C)n3n2)cc1	8.8	-15.7	-1.3	-14.1	-36.5	98.7*	100.2*	FLuc counter=46.4*
O=C(CSc1nnnn1-c1ccccc1)Nc1nsc(-c2ccccc2)n1	-9.1	0.7	-0.5	-0.1	-4.5	84.3*	80.9*	FLuc counter=27.7
SMILES	aSyn UTR inh	CSC inhib	Gli-Sufu block	697 NFkB inh	Jurkat NFkB inh	Mdm2-MdmX inh	Mdm2 MdmX conf	others
O=c1[nH]c(=O)n(CCc2ccc(F)cc2)c(O)c1C=NCc1ccc2c(c1)OCO2	6.9	nt	nt	0.5	0.6	80.0*	5.5
Cc1ccc(C)c(CN2C(=O)c3ccccc3S(=O)(=O)c3ccc(C(=O)N4CCN(C)CC4)cc32)c1	19.4	-9.7	2.5	0.5	-6.4	15.3	nt
O=C(Cn1nc(-c2ccccc2)c2ccccc2c1=O)Nc1ccc(F)cc1	11.9	-14.0	-5.7	7.2	-4.1	17.8	nt
O=C(Nc1cccc(NC(=O)c2cccs2)c1)c1ccc([N+](=O)[O-])o1	-69.0	?	0.7	6.3	27.3	60.6*	56.5*	FLuc counter=44.1*
COc1ccc(N2CC(NC(=O)NCCC(C)C)CC2=O)cc1 (stereo not drawn)	10.7	nt	-5.5	-4.9	11.4	-15.7	nt
O=C(/C=C/c1ccc2c(c1)OCO2)NCCSCc1ccc(Cl)cc1Cl	-4.6	nt	-13.1	-0.1	2.6	-12.7	nt
CCOC(=O)c1cc2c(nc1C)-c1cc(Cl)cc(Cl)c1OC2O (stereo not drawn)	-0.6	-0.9	-13.8	0.9	-2.0	24.6	nt
O=C(CCN1C(=O)/C(=C/c2ccccc2F)SC1=S)NCCc1ccc(O)cc1	6.6	8.3	0.1	-4.3	9.5	71.4*	53.0*	FLuc counter=33.0
COc1cccc(N=Nc2c(N)[nH]n3c(=O)cc(-c4ccccc4)nc23)c1	2.4	-8.3	-2.6	11.5	8.5	61.7*	33.7
O=C(N/N=C/C=C/c1ccccc1)c1n[nH]c2c1CCC2	70.2*	77.1*	13.2	-24.2	35.6	62.6*	56.0*	FLuc counter=95.2*
Cn1c(=O)c2c(nc(NCc3ccco3)n2C)n(C)c1=O	29.3	-12.5	-1.8	6.3	-3.7	20.1	nt
CCCCn1c(=O)[nH]c(=O)c2c1nc(-c1ccc(-c3ccc(F)cc3)o1)n2C	17.0	-19.1	16.3	2.7	7.6	73.9*	9.9
CCOc1cccc(C(=O)Nc2ccc(NC(=O)c3cc4ccccc4o3)c(OC)c2)c1	-1.7	19.8	-11.6	-34.3	14.4	-6.6	nt
Cc1ccc(Nc2ccc(S(=O)(=O)N3CCOCC3)cc2[N+](=O)[O-])c(C)c1	-62.1	2.1	13.4	-3.0	6.8	6.8	nt

Screening data: PubChem BioAssay, several laboratories
